For 40 compounds, activity change, negative = inhibition and activity results are on record in PubChem BioAssay (NCATS).

Molecules are shown by their SMILES.

The target in one assay is Guanidinoacetate N-methyltransferase (Homo sapiens) (UniProt Q14353). The assay is described as follows: Confirmatory Screen for Target Class Profiling of Small Molecule Inhibitors of Methyltransferases (AID 1745852). On activity change, negative = inhibition: on the % scale 0 is the no-effect control and ±100 the full control effect. To be noted: MTase-Glo luminescence, SAH detection, recombinant enzyme; activity change, negative = inhibition: at 57.3 µM (top of the series) unless noted; series mostly up to 57.3 µM.
In the case of `COc1ccc(N2CCN(C(=O)c3cc(NC(C)=O)cc4nc(C)ccc34)CC2)cc1`, the activity change, negative = inhibition amounted to 4.56%.
On to `COc1ccc(C(=O)N(Cc2ccco2)S(=O)(=O)c2ccc3c(c2)n(C)c(=O)n3C)cc1`, for which the activity change, negative = inhibition was -1.3%.
Turning to `CN(C)CC1(O)CCC2(CCN(C(=O)c3cccn3C)CC2)CC1`, the activity change, negative = inhibition was determined as 3.21%.
For the compound `C[S+](=O)([O-])N1CCC(Cn2ccc3c(N4CCOCC4)nc(-c4cccc5[nH]ncc45)cc32)CC1`, the activity change, negative = inhibition is -3.16%.

The target in another assay is Nicotinamide N-methyltransferase (Homo sapiens) (UniProt P40261). The description is as above. To be noted: MTase-Glo luminescence, SAH detection, recombinant enzyme; measured here: NNMT max response; stronger effect = lower value.
Chain of Nicotinamide N-methyltransferase (Homo sapiens) (P40261 whole entry, looked up): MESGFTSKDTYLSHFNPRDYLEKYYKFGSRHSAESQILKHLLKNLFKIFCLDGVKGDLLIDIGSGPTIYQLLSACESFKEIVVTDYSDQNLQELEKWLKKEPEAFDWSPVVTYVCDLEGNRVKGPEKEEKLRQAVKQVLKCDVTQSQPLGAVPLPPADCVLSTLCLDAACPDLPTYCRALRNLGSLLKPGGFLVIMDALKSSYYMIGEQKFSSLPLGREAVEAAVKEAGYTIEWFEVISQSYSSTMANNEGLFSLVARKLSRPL
As to `c1ccc(-c2cc3c(cn2)NCCN(CC2CC2)C3)cc1`, the activity is 4.63%.
Consider `Cc1c(O)cc(O)c2c(=O)c(O)c(-c3ccc(O)c(O)c3)oc12`, for which the activity was -19.4%.
For the compound `Nc1nc(NCc2ccc(Cl)cc2Cl)cc(C2CC(O)C2)n1` (centres undefined), the activity is -23.3%.
Take `O=C(O)c1ccc2c(c1)C1C=CCC1C(c1ccc(Cl)cc1)N2` (centres undefined): the activity is -22.4%.
Turning to `Cc1nc(NC(=O)C2CC(=O)N(c3n[nH]c4cc(Br)ccc34)C2)sc1C` (centres undefined), the activity is -94.1%.
On to `CCCC1c2cccn2CCN1C(=O)Nc1ccc(F)cc1F` (centres undefined), for which the activity was -4.75%.
The same measure, in the same setting: then `COc1cccc(N2C(=O)c3cc4occc4n3CC2(C)C(=O)NC2CCCCCC2)c1` (centres undefined), with -10.8%; and `COc1ccc(CCNC(=O)c2ccc(CN3C(=O)CCn4nccc43)cc2)cc1OC`, with -12.4%; and `CCN(CC)CCCNC(=O)CCc1nnc2n(Cc3ccccc3)c(=O)c3ccccc3n12`, with -2.92%.
Take `O=C(c1ccc(C2CCCNC2)cc1)N1CCN(c2ccncc2)CC1` (centres undefined): the activity was -3.55%.
Same read-out and setting: then `CC1CCCCN1CCNC(=O)CCc1nnc2n(Cc3ccc(F)cc3)c(=O)c3ccccc3n12` (centres undefined), with -9.89%.
`O=C(NCCc1ccc(Cl)cc1)c1ccc2c(=O)[nH]c3c(C(=O)NC4CCCC4)sc(=S)n3c2c1`: the activity is -77.1%.
Consider `CCOC(=O)c1cc2n(n1)CC(C)(C(=O)NCCC(C)C)N(c1ccccc1C)C2=O` (centres undefined), for which the activity was determined as 3.85%.
`CCN(CCc1nc2ccc(C)cc2[nH]1)C(=O)c1ccccc1C1CCNC1` (centres undefined): the activity stood at 7.78%.
Still for that read-out and setting: then `CC1CCN(CCCNC(=O)CCc2nnc3n(Cc4ccccc4)c(=O)c4ccccc4n23)CC1`, with -2.83%; and `COc1ccc(S(=O)(=O)N2CCC(n3c(=O)[nH]c4ccccc43)CC2)cc1`, with -15.3%.
Same read-out and setting: next, `CCCN1CCn2c3c(c4cc(OC)ccc42)CCN=C31`: -6.4%.
For the compound `COc1cccc(Nc2cc3c(cn2)CN(Cc2cccnc2)CCN3)c1`, the activity is -7.33%.
As for `OCC1(Cc2ccccc2)CCCN(Cc2cn[nH]c2-c2ccc(F)cc2)C1` (centres undefined), the activity was 0.855%.
As to `COc1ccc(OC)c2c1cc1n2CC(C)(C(=O)NC2CCCCC2)N(Cc2ccccn2)C1=O` (centres undefined), the activity is -22.4%.
As to `CN(Cc1ccccc1)C1(C(=O)NC2CCC(O)CC2)Cc2ccccc2C1` (centres undefined), the activity came out at 7.08%.
The same measure, in the same setting: then `Cc1ccsc1CCNC(=O)Cn1c(=O)oc2cc(S(=O)(=O)N3CCCC3)ccc21`, with -5.53%; and `COc1ccc(-c2nc3ccccc3[nH]2)cc1`, with -74.3%; and `CC(C)CCn1c(=O)c2ccccc2n2c(CCC(=O)N3CCN(Cc4ccccc4)CC3)nnc12`, with -63.2%.
For the compound `Cc1ccc(C(=O)O)c2c1N[C@@H](c1ccc(Cl)cc1)[C@H]1CC=C[C@@H]21`, the activity is 0.978%.
On to `COC(=O)[C@@H]1Cc2ncn(Cc3ccc(Cl)cc3)c2CN1CCCc1ccccc1`, for which the activity was -17%.
In the case of `CN1CCCC2(C1)CN(C)c1ccc(C(=O)NCC3CCCCC3)cc12` (centres undefined), the activity is -10.6%.
As for `O=C(NCc1ccccc1)c1ccc2c(=O)nc3c(-c4ccccc4F)n[nH]n3c2c1`, the activity was -8.4%.
Consider `CCNc1ncc(CN2CCN(c3ccncc3)CC2)cn1`, for which the activity was -0.695%.
Same read-out and setting: next, `Cn1c(=O)n(C)c2cc(S(=O)(=O)Nc3ccc(-c4nnc(-c5ccccc5)o4)c(Cl)c3)ccc21`: -40.4%; `CC1CCN(CCCNC(=O)CCc2nnc3n(Cc4ccc(F)cc4)c(=O)c4ccccc4n23)CC1`: -14.9%.
Take `Cn1c(=O)n(C)c2cc(S(=O)(=O)N3CCN(C4CCCCC4)CC3)ccc21`: the activity was -8.71%.
Consider `CCNc1nccc(N2CCC(CC(=O)N3CCN(c4ccccc4F)CC3)CC2)n1`, for which the activity is 2.88%.
As to `O=C(CC1CCCC1)N1CCC(Nc2cccnc2)C1` (centres undefined), the activity is -14.6%.
For the compound `Cc1cnc(C2CC2)n1C1CCN(S(=O)(=O)c2ccc3c(c2)OCCO3)CC1`, the activity was -30.4%.
On the same count and under the same terms, next, `COc1ccc(CN2C(=O)c3cc4ccccc4n3CC2(C)C(=O)NCc2ccccc2)cc1OC` (centres undefined): -57.8%.
On to `COc1ccc(N2CCN(C(=O)c3cc(NC(C)=O)cc4nc(C)ccc34)CC2)cc1`, for which the activity turned out to be 4.7%.
Regarding `COc1ccc(C(=O)N(Cc2ccco2)S(=O)(=O)c2ccc3c(c2)n(C)c(=O)n3C)cc1`, the activity is -20%.
`CN(C)CC1(O)CCC2(CCN(C(=O)c3cccn3C)CC2)CC1`: the activity worked out at 3.1%.
As for `C[S+](=O)([O-])N1CCC(Cn2ccc3c(N4CCOCC4)nc(-c4cccc5[nH]ncc45)cc32)CC1`, the activity is -5.17%.

Another assay deals with Phenylethanolamine N-methyltransferase (Homo sapiens) (UniProt P11086). The description is as above. To be noted: MTase-Glo luminescence, SAH detection, recombinant enzyme; measured here: PNMT max response; stronger effect = lower value.
Chain of Phenylethanolamine N-methyltransferase (Homo sapiens) (P11086 whole entry, looked up): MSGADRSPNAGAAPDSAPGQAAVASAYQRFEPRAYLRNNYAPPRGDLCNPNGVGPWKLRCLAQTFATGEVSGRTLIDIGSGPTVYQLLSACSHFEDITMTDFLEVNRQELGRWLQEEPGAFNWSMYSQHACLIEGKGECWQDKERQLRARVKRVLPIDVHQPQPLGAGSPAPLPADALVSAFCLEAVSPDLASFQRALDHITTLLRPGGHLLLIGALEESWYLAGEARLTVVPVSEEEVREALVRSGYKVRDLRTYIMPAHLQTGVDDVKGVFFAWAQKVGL
On to `c1ccc(-c2cc3c(cn2)NCCN(CC2CC2)C3)cc1`, for which the activity turned out to be 6.73%.
On the same count and under the same terms, next, `Cc1c(O)cc(O)c2c(=O)c(O)c(-c3ccc(O)c(O)c3)oc12`: -17.7%; `Nc1nc(NCc2ccc(Cl)cc2Cl)cc(C2CC(O)C2)n1` (centres undefined): -0.704%.
With `O=C(O)c1ccc2c(c1)C1C=CCC1C(c1ccc(Cl)cc1)N2` (centres undefined), the activity was -23.3%.
Turning to `Cc1nc(NC(=O)C2CC(=O)N(c3n[nH]c4cc(Br)ccc34)C2)sc1C` (centres undefined), the activity is 7.69%.
The same measure, in the same setting: next, `CCCC1c2cccn2CCN1C(=O)Nc1ccc(F)cc1F` (centres undefined): -3.85%.
For the compound `COc1cccc(N2C(=O)c3cc4occc4n3CC2(C)C(=O)NC2CCCCCC2)c1` (centres undefined), the activity was -10.9%.
On to `COc1ccc(CCNC(=O)c2ccc(CN3C(=O)CCn4nccc43)cc2)cc1OC`, for which the activity was -27%.
On to `CCN(CC)CCCNC(=O)CCc1nnc2n(Cc3ccccc3)c(=O)c3ccccc3n12`, for which the activity was determined as 0.626%.
Regarding `O=C(c1ccc(C2CCCNC2)cc1)N1CCN(c2ccncc2)CC1` (centres undefined), the activity is 3.06%.
With `CC1CCCCN1CCNC(=O)CCc1nnc2n(Cc3ccc(F)cc3)c(=O)c3ccccc3n12` (centres undefined), the activity was determined as 0.568%.
On the same count and under the same terms, then `O=C(NCCc1ccc(Cl)cc1)c1ccc2c(=O)[nH]c3c(C(=O)NC4CCCC4)sc(=S)n3c2c1`, with -66.5%.
Same read-out and setting: then `CCOC(=O)c1cc2n(n1)CC(C)(C(=O)NCCC(C)C)N(c1ccccc1C)C2=O` (centres undefined), with 1.34%; and `CCN(CCc1nc2ccc(C)cc2[nH]1)C(=O)c1ccccc1C1CCNC1` (centres undefined), with 8.18%.
`CC1CCN(CCCNC(=O)CCc2nnc3n(Cc4ccccc4)c(=O)c4ccccc4n23)CC1`: the activity is 2.06%.
Regarding `COc1ccc(S(=O)(=O)N2CCC(n3c(=O)[nH]c4ccccc43)CC2)cc1`, the activity is -23.9%.
Same read-out and setting: next, `CCCN1CCn2c3c(c4cc(OC)ccc42)CCN=C31`: -5.52%; `COc1cccc(Nc2cc3c(cn2)CN(Cc2cccnc2)CCN3)c1`: -8.41%.
With `OCC1(Cc2ccccc2)CCCN(Cc2cn[nH]c2-c2ccc(F)cc2)C1` (centres undefined), the activity was determined as 5.69%.
Regarding `COc1ccc(OC)c2c1cc1n2CC(C)(C(=O)NC2CCCCC2)N(Cc2ccccn2)C1=O` (centres undefined), the activity was -6.38%.
For the compound `CN(Cc1ccccc1)C1(C(=O)NC2CCC(O)CC2)Cc2ccccc2C1` (centres undefined), the activity is 6.38%.
On to `Cc1ccsc1CCNC(=O)Cn1c(=O)oc2cc(S(=O)(=O)N3CCCC3)ccc21`, for which the activity is -81.8%.
Still for that read-out and setting: then `COc1ccc(-c2nc3ccccc3[nH]2)cc1`, with -79.7%; and `CC(C)CCn1c(=O)c2ccccc2n2c(CCC(=O)N3CCN(Cc4ccccc4)CC3)nnc12`, with -0.865%; and `Cc1ccc(C(=O)O)c2c1N[C@@H](c1ccc(Cl)cc1)[C@H]1CC=C[C@@H]21`, with 2.78%.
Consider `COC(=O)[C@@H]1Cc2ncn(Cc3ccc(Cl)cc3)c2CN1CCCc1ccccc1`, for which the activity is -1.27%.
`CN1CCCC2(C1)CN(C)c1ccc(C(=O)NCC3CCCCC3)cc12` (centres undefined): the activity was -0.542%.
Turning to `O=C(NCc1ccccc1)c1ccc2c(=O)nc3c(-c4ccccc4F)n[nH]n3c2c1`, the activity was -13.5%.
With `CCNc1ncc(CN2CCN(c3ccncc3)CC2)cn1`, the activity was determined as 1.91%.
As for `Cn1c(=O)n(C)c2cc(S(=O)(=O)Nc3ccc(-c4nnc(-c5ccccc5)o4)c(Cl)c3)ccc21`, the activity was -17.1%.
`CC1CCN(CCCNC(=O)CCc2nnc3n(Cc4ccc(F)cc4)c(=O)c4ccccc4n23)CC1`: the activity is -5.49%.
Consider `Cn1c(=O)n(C)c2cc(S(=O)(=O)N3CCN(C4CCCCC4)CC3)ccc21`, for which the activity is -5.99%.
Regarding `CCNc1nccc(N2CCC(CC(=O)N3CCN(c4ccccc4F)CC3)CC2)n1`, the activity came to 5.27%.
For the compound `O=C(CC1CCCC1)N1CCC(Nc2cccnc2)C1` (centres undefined), the activity is -7.86%.
Consider `Cc1cnc(C2CC2)n1C1CCN(S(=O)(=O)c2ccc3c(c2)OCCO3)CC1`, for which the activity was -0.889%.
In the case of `COc1ccc(CN2C(=O)c3cc4ccccc4n3CC2(C)C(=O)NCc2ccccc2)cc1OC` (centres undefined), the activity was 1.95%.
Same read-out and setting: then `COc1ccc(N2CCN(C(=O)c3cc(NC(C)=O)cc4nc(C)ccc34)CC2)cc1`, with 7.32%.
For the compound `COc1ccc(C(=O)N(Cc2ccco2)S(=O)(=O)c2ccc3c(c2)n(C)c(=O)n3C)cc1`, the activity is -5.7%.
For `CN(C)CC1(O)CCC2(CCN(C(=O)c3cccn3C)CC2)CC1`, the activity was found to be 9.04%.
As to `C[S+](=O)([O-])N1CCC(Cn2ccc3c(N4CCOCC4)nc(-c4cccc5[nH]ncc45)cc32)CC1`, the activity was -54.3%.
